KCNQ2 block – inhibitors of rat KCNQ2 potassium channel | O88943 | CHO-K1 KCNQ2, FluxOR thallium flux, 20 min; active compounds read low | B-score at 10 µM | 1.1% of 310,000 active | AID 2156;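 active means fluorescence ratio B-score at most minus 3 library SDs, with starting brightness B-score within 2 library SDs, cut at about -5.5 in these data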
KCNQ2 pot – enhances the rat KCNQ2 potassium channel | 0.54% of 310,000 active | B-score at 10 µM | CHO-K1 KCNQ2, FluxOR thallium flux fluorescence; active compounds read high | O88943;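 active means fluorescence ratio B-score at least 3 SD of library B-scores, with initial fluorescence B-score within 3 of them, cut at about 5.3 in these data; same plate scores as AID 2156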;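 further: B-score of peak minus minimum over baseline fluorescence ratio after K+ and Tl+ stimulus; positive B-score means potentiation of KCNQ2 with more thallium influx and brighter signal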
Kir21 confirm – confirmation of mouse Kir2.1 potassium channel inhibitors. 41% of 2,300 active. AID 2032. Kir2.1-expressing cells, FluxOR thallium flux fluorescence; active compounds read low. shares compounds with KCNQ2 pot. Tl flux remaining, % of negative control (active compounds read low), % at 10 µM;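 active means Primary-screen hit whose thallium flux fell at least 3 control SD below untreated wells in both duplicates, with normal baseline fluorescence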;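 further: 0% = blank wells without stimulus and 100% = stimulated no-compound controls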
Target sequence (P35561 whole entry, looked up): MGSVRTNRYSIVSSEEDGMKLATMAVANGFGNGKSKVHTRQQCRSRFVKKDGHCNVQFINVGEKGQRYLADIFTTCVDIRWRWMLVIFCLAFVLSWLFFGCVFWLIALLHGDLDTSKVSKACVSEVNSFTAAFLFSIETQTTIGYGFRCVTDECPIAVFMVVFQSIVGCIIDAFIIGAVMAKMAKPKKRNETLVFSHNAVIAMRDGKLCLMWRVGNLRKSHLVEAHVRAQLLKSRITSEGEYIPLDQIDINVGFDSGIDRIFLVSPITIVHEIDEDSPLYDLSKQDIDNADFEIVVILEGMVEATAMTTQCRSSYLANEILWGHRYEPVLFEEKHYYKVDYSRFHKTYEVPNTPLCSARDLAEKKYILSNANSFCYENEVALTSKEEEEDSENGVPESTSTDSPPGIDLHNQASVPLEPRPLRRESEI
HEK293 ctr – counter-screen for Kir2.1 inhibitors: effect in parental HEK293 cells; shares compounds with KCNQ2 pot; FluxOR thallium flux fluorescence; 0% = unstimulated blank wells; FluxOR signal as % of negative control (100 = no effect), % at 10 µM; 19% of 2,300 active; AID 2105;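 active means dye signal at least 3 control SD above or below untreated wells in both duplicates, raw fluorescence within 3, either direction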;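 further: percent is based on the flux ratio of peak minus minimum fluorescence over baseline F0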
CHO-K1 Tl ctr – parental CHO-K1 activity in KCNQ2 potentiator counter-screen. shares compounds with KCNQ2 pot. 43% of 1,200 active. activity increase over 3SD of controls, % at 10 µM. parental CHO-K1 cells, FluxOR thallium flux fluorescence; zero = vehicle mean+3SD, 100% = vehicle-minus-blank window;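 active means signal rise of at least 3 SD above the untreated control mean, in both duplicate wells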;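 further: counter screen of KCNQ2 potentiator hits so any rise reflects channel-independent effects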
KCNQ1 sel pot – human KCNQ1 counter-target activity of KCNQ2 potentiators | shares compounds with KCNQ2 pot | CHO KCNQ1 stable, FluxOR thallium flux fluorescence; beyond 3SD, as % of vehicle-control signal | activation over 3SD threshold, % at 10 µM | 28% of 1,200 active | AID 2283;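 active means fluorescence ratio rise of at least 3 SD of vehicle wells above their mean, in both replicate wells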;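 further: 0% = vehicle mean plus 3 SD and 100% = vehicle minus unstimulated blank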
KCNQ2 pot conf – rat KCNQ2 channel potentiator confirmation | shares compounds with KCNQ2 pot | CHO-KCNQ2 cells, FluxOR thallium flux fluorescence | potentiation, less the hit threshold, % at 10 µM | 68% of 1,200 active;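 active means fluorescence ratio rising 3 SD or more over the vehicle control mean in both replicates, plus primary screen hit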;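 further: peak minus minimum thallium fluorescence divided by baseline after K/Tl stimulus; 0% = vehicle mean plus 3 SD and 100% = vehicle minus unstimulated blank difference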
Kir2-1 sel – tests whether KCNQ2 potentiators also affect mouse Kir2.1; shares compounds with KCNQ2 pot; HEK293 Kir2.1, FluxOR thallium flux fluorescence; activity over 3SD threshold, % at 10 µM; 2% of 1,200 active;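 active means fluorescence ratio rise of at least 3 SD above the vehicle-control mean, seen in both replicates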;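 further: 0% = vehicle mean plus 3 SD and 100% = vehicle minus no-stimulus blank window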
KCNQ2 W236L pot – rat KCNQ2 W236L mutant potentiation by KCNQ2 potentiators; CHO KCNQ2-W236L, automated patch clamp current; 10% of 940 active; current increase over 3SD of negative controls (%), active compounds read high, % at 25 µM; AID 2558; shares compounds with KCNQ2 pot;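 active means current increase at least 3 SD of the untreated controls above them in both duplicate recordings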
Numbers without * were called inactive; i = inactive; x = no result shown. Rows were chosen to be rich in hits. Some 1.6% of all compounds tested hit in one or more screens of this group.

SMILES	KCNQ2 block	KCNQ2 pot	Kir21 confirm	HEK293 ctr	others
C/C=C/c1ccc(OCC(O)CNCCc2ccc(OC)cc2)c(OC)c1 (centres undefined)	i	x	i	i
COc1ccccc1N1CCN(C(=O)CSc2nc(C)c(Cc3ccccc3)c(=O)[nH]2)CC1	i	9.15*	i	i	CHO-K1 Tl ctr=-12.8;KCNQ1 sel pot=-16.7;KCNQ2 pot conf=28.7*;Kir2-1 sel=-27.0;KCNQ2 W236L pot=i
O=C(Cn1c(=O)n(Cc2ccco2)c(=O)c2c3c(sc21)CCCCC3)Nc1ccccc1	i	x	x	x
COc1ccc(C(=O)C2CCCN(C3Cc4ccccc4C3)C2)c(OC)c1 (centres undefined)	i	x	x	x
CC(C)(C)OC(=O)COc1ccc(/C=N/NC(=O)CN2CCCCC2)cc1	i	x	x	x
O=c1c2ccc(Cl)cc2nc(-c2ccc([N+](=O)[O-])cc2)n1O	i	13.6*	i	303.5%*	CHO-K1 Tl ctr=5.3*;KCNQ1 sel pot=-13.8;KCNQ2 pot conf=41.6*;Kir2-1 sel=-13.2;KCNQ2 W236L pot=i
O=C(CSCc1cnn(-c2ccccc2)c1-n1cccc1)NCc1cccs1	i	x	i	i
O=C(NCc1nnnn1-c1ccc(Cl)cc1)c1ccc(Br)o1	i	x	x	x
COc1ccc(OC)c(NC(=S)N2CCN(Cc3ccccc3)CC2)c1	i	1	x	x
CCc1cccc2c1Sc1ccccc1CC2N1CCNCC1 (centres undefined)	i	x	x	x
COc1ccc2c(C)cc(SCC#N)nc2c1	i	x	x	x
CC(=O)c1sc(NC(=O)C2CSC3(C)CCC(=O)N23)nc1-c1ccccc1 (centres undefined)	i	x	x	x
Cc1ccc(CN=C(Nc2ccccc2)NC2CCCCC2)cc1	i	x	60.0%*	i
COc1cccc(CN(C(=O)c2ccccc2Br)C2CCS(=O)(=O)C2)c1 (centres undefined)	i	x	x	x
O=S(=O)(NC1=NCCC1)c1cccc(NC(=S)NCCc2ccccc2)c1	i	x	x	x
O=C(NCCN1CCOCC1)c1ccc(=O)n(Cc2ccc(Cl)cc2)c1	i	0.4	x	x
CSc1nnc(NC(=O)c2nc(S(=O)(=O)Cc3ccccc3F)ncc2Cl)s1	i	10.1*	x	x	CHO-K1 Tl ctr=-16.5;KCNQ1 sel pot=-13.1;KCNQ2 pot conf=50.0*;Kir2-1 sel=-53.6;KCNQ2 W236L pot=17.9%*
COc1ccccc1CNC(=O)c1ccccc1C(=O)NC(CC(C)C)C(=O)NCc1ccccc1OC (centres undefined)	i	x	x	x
COc1ccc(CC(NC(C)=O)C(=O)NC2CCN(S(=O)(=O)c3ccc(NC(C)=O)cc3)CC2)c(OC)c1 (centres undefined)	i	x	x	x
Cn1c(NCc2ccc(Cl)cc2)nc2ccccc21	i	x	25.0%*	i
COc1ccc(NC(=O)C(=O)NNC(=O)c2cccs2)c(OC)c1	i	8.55*	i	240.0%*	CHO-K1 Tl ctr=-4.3;KCNQ1 sel pot=19.1*;KCNQ2 pot conf=6.9*;Kir2-1 sel=-46.2;KCNQ2 W236L pot=i
Cc1nn(C)c(C(=O)NNC(=S)Nc2ccc(F)cc2)c1[N+](=O)[O-]	i	x	x	x
O=c1c(O)c(-c2cccs2)oc2ccc(Cl)cc12	i	14.5	i	i	CHO-K1 Tl ctr=-18.1;KCNQ1 sel pot=-16.5;KCNQ2 pot conf=70.4*;Kir2-1 sel=-29.1;KCNQ2 W236L pot=24.4%*
O=C(CCC1CCCN(C(=O)Cn2cnnn2)C1)NCc1ccccc1F (centres undefined)	i	x	x	x
Cc1noc(C)c1CSc1nc2ccccc2n1CCc1ccccc1	-6*	-6	65.5%*	i
SMILES	KCNQ2 block	KCNQ2 pot	Kir21 confirm	HEK293 ctr	others
Cc1ccc(-n2nc3c(=O)n(C(C)C(=O)NCCCc4ccccc4)nc(C)c3c2C)cc1 (centres undefined)	i	x	x	x
CC(C)Cc1nn2c(N)c(/C=C3\C=Nc4ccccc43)c(=O)nc2s1	i	0.14	x	x
COc1ccc(OCC(=O)N/N=C2\CCCc3ccccc32)cc1	i	x	x	x
C=CCOc1c(Br)cc(CNc2ccc(NC(=O)CCC)cc2)cc1OCC	i	18*	i	i	CHO-K1 Tl ctr=-12.8;KCNQ1 sel pot=80.4*;KCNQ2 pot conf=31.7*;Kir2-1 sel=-32.7;KCNQ2 W236L pot=i
Cc1c(CN2CCC(n3nccc3NC(=O)C3CCOC3)CC2)[nH]c2ccccc12 (centres undefined)	i	0.76	x	x
O=C(Nc1ccccc1F)N1CCc2ccccc2C1	i	x	x	x
O=C(/C=C/c1ccccc1)n1cnnc1SC/C=C/c1ccccc1	i	x	i	i
CCOc1ccc(N2CC(C(=O)N3CCN(C(=O)c4ccco4)CC3)CC2=O)cc1 (centres undefined)	i	0.01	x	x
Cc1c(C(=O)NC2CCN(Cc3ccccc3)C2)oc2c(Cl)cccc12 (centres undefined)	i	x	i	i
COc1ccc(C)cc1NC(=O)CCN1CC(C)OC(C)C1 (centres undefined)	i	0.78	x	x
Cc1nc(Cl)c(C#N)cc1-c1ccccc1	i	1.36	x	x
Oc1c(Cl)cc(Cl)cc1Sc1cc(Cl)cc(Cl)c1O	i	44.7*	i	375.0%*	CHO-K1 Tl ctr=47.1*;KCNQ1 sel pot=-3.1;KCNQ2 pot conf=222.7*;Kir2-1 sel=-29.6;KCNQ2 W236L pot=i
Cc1ccc(Nc2nc(-c3cccs3)cs2)nc1	i	3.02	i	i
CCCc1nnc(NC(=O)CSc2nnc(-c3ccco3)n2C)s1	i	0.18	x	x
COc1ccc(NC(=O)NCCN2CCN(c3cc(OC)ccc3OC)CC2)cc1	i	0.02	x	x
C[C@@H](NCCc1ccc(O)cc1)[C@@H](O)c1ccc(O)cc1	i	0.08	x	x
CCCCc1ccc(NC(=O)CC(C)=O)cc1	i	1.02	x	x
O=C(CN(C(=O)c1csnn1)c1ccc(Cl)cc1)NCc1ccc2c(c1)OCO2	i	1.56	x	x
O=C(CCNS(=O)(=O)c1ccccc1F)N1CCN(C(c2ccccc2)c2ccccc2)CC1	i	16.5*	i	i	CHO-K1 Tl ctr=-11.7;KCNQ1 sel pot=-12.1;KCNQ2 pot conf=44.4*;Kir2-1 sel=-31.8;KCNQ2 W236L pot=i
COC(=O)C1=C(C)C(c2ccc(OC)cc2OC)NC(=O)N1 (centres undefined)	i	x	x	x
O=C(CCS(=O)(=O)c1cccc2nonc12)NC1CCCCCC1	i	11.2*	i	i	CHO-K1 Tl ctr=33.3*;KCNQ1 sel pot=-13.4;KCNQ2 pot conf=36.2*;Kir2-1 sel=-40.2;KCNQ2 W236L pot=i
O=C(CSC1=NS(=O)(=O)c2cc(Cl)ccc2N1)c1ccc(Cl)cc1	i	1	x	x
